A number with no mark means an inactive call. The source made the active and inactive calls. Calls come from the whole dose curve; as a rule, active = well fitted curve in the direction sought with a large enough effect in the repeat runs; inconclusive = weak or mixed curves; inactive = flat fitted curve, though single readings scatter.
test: qHTS assay to test for compound auto fluorescence at 590 nm (red) in HepG2 cell free culture (AID 720684); conditions: cell-free medium autofluorescence, red 540/590 nm; series mostly up to 91.3 µM; fluorescence, % of Rose Bengal: at the top concentration
Description: U.S. Tox21 Program National Center for Advancing Translational Sciences [NCATS] NIH Chemical Genomics Center [NCGC] U.S. Environmental Protection Agency [EPA] National Institutes of Environmental Health Sciences [NIEHS] National Toxicology Program [NTP] U.S. Food and Drug Administration [FDA] Tox21 Assay Overview: Compound auto fluorescence often interferes with screening of the compound library against various biological targets and signaling pathways. Some of these compounds may have fluorophoric properties. Such properties may interfere with the assay outputs resulting in false positives and/or negatives. To decrease such complications and ensure the compound activities are relevant in terms of biological response, the Tox21 10K compound library was screened for auto fluorescence. From the fluorophores used as reporter signals in our screening assays, the auto fluorescence equivalencies of compounds against three fluorophores have been evaluated: Triamterene, Fluorescein and Rose Bengal sodium for blue, green and red fluorescence, respectively. The fluorescence intensities were measured using Excitation/Emission wavelengths at 405/460nm, 485/535nm and 540/590nm for blue, green and red labels, respectively. This assay includes the red fluorescence data.
Tox21 Assay Protocol Summary: 5 uL of culture medium (MEM containing 10% FBS) per well was dispensed into black wall/clear bottom 1536-well plates using a Multidrop Combi Dispenser (ThermoFisher Scientific, Waltham, MA). After 23 nL compound or DMSO vehicle was transferred into assay plate by a pintool work station (Kalypsys, San Diego, CA), fluorescence intensities in the assay plates were measured by an Envision (PerkinElmer, Shelton, CT) plate reader using three labels for measuring blue, green and red fluorescence at […] 460, 535 and 590nm respectively.
% is set by controls: 0 for no effect and ±100 for the full control effect.

Compound | fluorescence, % of Rose Bengal | Potency
NCCCC(O)(P(=O)(O)O)P(=O)(O)O | 0.394% [at 46 µM] | –
O=C(O)CC(=O)O | -0.023% | –
COC(=O)C1=C(C)NC(C)=C(C(=O)OCCCN2CCC(c3ccccc3)(c3ccccc3)CC2)C1c1cccc([N+](=O)[O-])c1 (stereo not given) | 0.114% [at 46 µM] | –
Cc1c(C)n(Cc2ccccc2)c2ccc(C(=O)OCCN(C)C)cc12 | 0.115% [at 46 µM] | –
CCCOc1sc(C(=O)N2CCC(c3cc(CN)ccc3F)CC2)c(C)c1Br | 0.204% | –
CCCCOc1ccc(C(=O)CCN2CCCCC2)cc1 | -0.355% [at 18.6 µM] | –
C[n+]1c2cc(N)ccc2cc2ccc(N)cc21 (tested in a mixture with another compound) | 0.706% [at 46 µM] | –
COCC(=O)O[C@]1(CCN(C)CCCc2nc3ccccc3[nH]2)CCc2cc(F)ccc2[C@@H]1C(C)C | -0.0524% [at 46 µM] | –
CCOC(=O)COc1ccc(C)cc1 | 0.0215% | –
ClC/C=C\CCl | 0.0213% [at 95.7 µM] | –
C=CC(=C)CCC=C(C)C | -0.0089% | –
CCCCCCOc1ccc(O)cc1 | 0.0411% | –
C=C[C@](C)(O)CC[C@@H]1[C@@]2(C)CCCC(C)(C)[C@@H]2CC[C@@]1(C)O | 0.0222% | –
CC(C)(c1cc(Br)c(OCCO)c(Br)c1)c1cc(Br)c(OCCO)c(Br)c1 | 0.112% | –
CC1(C)C(=O)N(Br)C(=O)N1Br | 0.0472% | –
COc1ccc2sc(C(=O)Nc3nnn[nH]3)c(OC(C)C)c2c1 | 0.144% | –
Nc1ccc2cc3ccc(N)cc3nc2c1 | – | inactive
CCCCC(CC)COC(=O)c1ccc(O)cc1 (stereo not given) | – | inactive
c1cc2c3c(c1)ccc1cccc(c13)C2 | -0.0273% [at 95.7 µM] | –
C=CC(=O)OCCOCC(CC)(COCCOC(=O)C=C)COCCOC(=O)C=C | -0.137% [at 95.7 µM] | –

Compound | fluorescence, % of Rose Bengal | Potency
Clc1ccc(C(Cn2ccnc2)OCc2c(Cl)cccc2Cl)c(Cl)c1 (stereo not given) | -0.46% [at 18.6 µM] | –
CC(C)(C)CC(C)(C)c1ccccc1O | 0.0733% | –
Cc1ccc2ccc3cccc4ccc1c2c34 | 0.0293% | –
Cc1occc1SSc1ccoc1C | 0.123% | –
CC(CN(C)C)CN1c2ccccc2CCc2ccccc21 (stereo not given) | 0.0079% [at 18.6 µM] | –
CCCCNc1c(C(=O)OCC)c(C)nc2c1cnn2CC | 0.193% [at 46 µM] | –
CCCCCCCCCCCCCC[n+]1ccccc1 | -0.259% | –
CCC(C)c1cc([N+](=O)[O-])cc([N+](=O)[O-])c1OC(=O)OC(C)C (stereo not given) | -0.0098% | –
CC(NCCC(c1ccccc1)c1ccccc1)c1ccccc1 (stereo not given) | 0.0252% [at 46 µM] | –
Cc1ccc(N)cc1O | -0.245% | –
Cc1cccc(Br)c1 | -0.243% | –
O=C1c2c(O)ccc([N+](=O)[O-])c2C(=O)c2c([N+](=O)[O-])ccc(O)c21 | -0.0301% | –
CC(C)OC(=O)c1cc(C(=O)OC(C)C)cc([N+](=O)[O-])c1 | 0.311% [at 95.7 µM] | –
O=C(Nc1ccc(Cl)cc1)Nc1ccc(Cl)c(C(F)(F)F)c1 | 0.0366% [at 46 µM] | –
S=P(N1CC1)(N1CC1)N1CC1 | – | inactive
O=C1NCN(c2ccccc2)C12CCN(CCCC(c1ccc(F)cc1)c1ccc(F)cc1)CC2 | -0.548% [at 46 µM] | –
CC(C)(c1cc(Br)c(O)c(Br)c1)c1cc(Br)c(O)c(Br)c1 | – | inactive
Brc1ccccc1-c1ccccc1 | -0.529% | –
[O]=[Zr] | -0.0762% | –
CCCCN(CCCC)CCC(O)c1cc2c(Cl)cc(Cl)cc2c2cc(C(F)(F)F)ccc12 (stereo not given) | 0.0098% [at 18.6 µM] | –

— PubChem BioAssay (Tox21)
